ELG1 genotox: inducers of genotoxicity in HEK293T ELG1-luciferase cells; HEK293T ELG1-luciferase reporter, luminescence, 16 h; Potency, µM (doses to about 46 µM), actives largely listed as activators; 330,000 compounds, 1.3% hits; note: nearly all actives have a fitted effect of over 60% in size
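Step 1: seed 2,000 HEK293T ELG1-luciferase cells per well. Step 2: add compound or DMSO, incubate 16 hr at 37 °C. Step 3: ONE-Glo, 30 min at room temperature, read luminescence.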
SMN2 splice up: enhancers of SMN2 splice variant expression. 210,000 compounds, 2.8% hits. AID 1458. HEK293 SMN2-luciferase splicing reporter, luminescence, 30-36 h. Potency, µM (top dose mostly 46.1 µM), hits mostly activators; note: nearly all actives have a fitted effect of over 55% in size
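HEK293 cells carry an SMN2 minigene-luciferase reporter in which exon 7 inclusion puts luciferase in frame. Cells were seeded at 2000 cells/well, attached for 10-12 hours, then exposed to compounds for 30-36 hours at 37C before ONE-Glo luminescence.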
FLuc counter: counter-screen for miR-21 project: firefly luciferase inhibitors or activators; P08659; purified FLuc, Km substrates, luminescence inhibition; Potency, µM (highest dose often 57.5 µM), hits mostly inhibitors; 360,000 compounds, 6.9% hits; note: nearly all actives have a fitted effect of over 55% in size
Target sequence (P08659 whole entry, looked up): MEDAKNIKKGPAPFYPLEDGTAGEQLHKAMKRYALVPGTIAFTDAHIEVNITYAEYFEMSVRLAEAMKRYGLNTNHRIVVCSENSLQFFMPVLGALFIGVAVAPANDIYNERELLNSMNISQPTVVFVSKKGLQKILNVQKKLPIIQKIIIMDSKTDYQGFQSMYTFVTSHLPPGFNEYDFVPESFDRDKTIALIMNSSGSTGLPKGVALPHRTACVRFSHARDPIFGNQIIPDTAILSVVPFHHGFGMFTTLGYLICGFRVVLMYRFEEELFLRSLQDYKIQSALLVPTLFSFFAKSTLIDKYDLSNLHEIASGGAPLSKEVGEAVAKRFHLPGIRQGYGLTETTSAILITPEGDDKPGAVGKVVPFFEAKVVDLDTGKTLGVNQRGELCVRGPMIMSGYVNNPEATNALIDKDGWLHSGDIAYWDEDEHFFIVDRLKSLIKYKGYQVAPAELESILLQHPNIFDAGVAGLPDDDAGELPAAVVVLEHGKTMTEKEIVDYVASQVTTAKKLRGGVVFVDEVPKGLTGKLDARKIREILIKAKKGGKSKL
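Biochemical qHTS of compounds, final roughly 60 µM downward over six points, against 10 nM purified firefly luciferase using Km concentrations of substrates (10 uM D-luciferin, 10 uM ATP) in Tris acetate pH 7.5 buffer; luminescence output.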
NPC1 prom act: activates the NPC1 promoter; 320,000 compounds, 2.4% hits; Huh7 NPC1 promoter luciferase reporter, 24 h; Potency, µM (titrated, usually from 9.22 µM), usual class: activators; note: nearly all actives have a fitted effect of over 60% in size
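Stably transfected Huh7 (NPC1 promoter→luciferase), 1500 cells/well in Opti-MEM + 10% FBS, 2 h settle, then compound 24 h at 37 °C. Luminescence after 10 min with Amplite reagent.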
Rab9 promoter act: Rab9 promoter activation | Huh7 Rab9 promoter-luciferase reporter, luminescence, 24 h | Potency, µM (doses to about 9.22 µM), most hits filed as activators | 320,000 compounds, 2.8% hits; note: nearly all actives have a fitted effect of over 60% in size
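Rab9 promoter-driven luciferase in stably transfected Huh7 cells; 1500 cells/well rested 2 h, exposed to compound in DMSO for 24 h at 37 °C, 5% CO2. Luminescence read 10 min after adding luciferase reagent at ambient temperature.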
Large screens that a line does not name were inactive. An excerpt weighted towards active compounds, which were near 7.5% of everything screened. Calls come from the whole dose curve; as a rule, active = well fitted curve in the direction sought with a large enough effect; inconclusive = small, poorly fitted or top-dose-only effect, or another doubt; inactive = no such curve, though single readings can be large; an effect the other way counts as inactive or inconclusive.

CC(C)(C)Cc1nc(-c2ccc(Cl)cc2)no1	FLuc counter 15.1µM
Clc1cccc(-c2nnc(-c3ccno3)o2)c1	none (no result: SMN2 splice up)
O=C(c1cccc(F)c1)N1CCc2ccccc21	none
Cc1ccc(N=Cc2sc(O)c3ccccc23)c(C)c1	SMN2 splice up 11µM, FLuc counter inconclusive, NPC1 prom act inconclusive, Rab9 promoter act 1µM
COc1ccccc1NC1=Nc2cccc3cccc1c23	FLuc counter 19µM (no result: SMN2 splice up)
CCC(CC)C(=O)NCc1cccnc1	none
COCCN1CCc2nc(SCC(=O)Nc3ccc(Br)cc3)[nH]c(=O)c2C1	none (no result: ELG1 genotox, SMN2 splice up, NPC1 prom act, Rab9 promoter act)
Cc1ccc(S(=O)(=O)N[C@H](C(=O)OCC(=O)NC(=O)Nc2ccc3c(c2)OCCO3)C(C)C)cc1	FLuc counter inconclusive
Cc1ccc(SCc2cn3cc(Cl)ccc3n2)cc1	FLuc counter 13.5µM, NPC1 prom act inconclusive, Rab9 promoter act inconclusive (no result: SMN2 splice up)
CCC(C)C(NC(=O)c1ccccc1NC(=O)c1ccc(C)cc1)C(=O)O (configuration not stated)	FLuc counter inconclusive (no result: SMN2 splice up)
Cn1c(CNc2ccc(Br)cc2)nc2ccccc21	ELG1 genotox inconclusive, FLuc counter 2.7µM, NPC1 prom act 1.6µM, Rab9 promoter act 2.8µM (no result: SMN2 splice up)
Cc1cc(C(=O)Nc2ccc(F)cc2F)on1	none (no result: SMN2 splice up)
Cn1cccc1C(=O)NC(=O)COC(=O)c1ccccc1O	SMN2 splice up 35µM
O=C(Nc1ccc2c(c1)CCC2)c1cnccn1	ELG1 genotox 6.5µM, SMN2 splice up 13µM, FLuc counter 12µM, NPC1 prom act 3.5µM, Rab9 promoter act 3.2µM
CC(=O)NC(C)c1ccc(Cl)c(Cl)c1 (configuration not stated)	none
COC(=O)c1ccc(NC(=O)c2ccc(NS(=O)(=O)c3cccc4cccnc34)cc2)cc1	FLuc counter 16.9µM (no result: SMN2 splice up)
CCOc1ccccc1N(CC(=O)N1CCOCC1)S(=O)(=O)c1ccccc1	none
O=S(=O)(Nc1ccc(Cl)c(Cl)c1)N1CCOCC1	none (no result: SMN2 splice up)
COc1cc(C(=O)Nc2cc(-c3cn4cccnc4n3)ccc2C)cc(OC)c1OC	FLuc counter 12µM, Rab9 promoter act inconclusive
c1ccc(-c2noc(CCC3CCCC3)n2)cc1	ELG1 genotox inconclusive, FLuc counter 11µM, Rab9 promoter act inconclusive
Cc1ccc2nc(SCC(=O)c3ccc4c(c3)OCO4)[nH]c2c1	FLuc counter inconclusive
CC(C)[C@H](NC(=O)[C@@H]1CSC2c3ccccc3C(=O)N21)C(=O)NCC1CCCO1 (some centres not stated)	none (no result: SMN2 splice up)
Cc1ccc(CN2CCN(Cc3cn[nH]c3-c3cccc(F)c3)CC2CCO)o1 (configuration not stated)	none (no result: SMN2 splice up)
Cc1c(CC(=O)N2CCC(C(=O)O)CC2)c(=O)oc2cc3c(cc12)CCC1(CCCCC1)O3	FLuc counter 12µM (no result: SMN2 splice up)
Cc1nn2c(-c3ccco3)ccnc2c1-c1ccc(F)cc1	FLuc counter inconclusive (no result: ELG1 genotox, NPC1 prom act, Rab9 promoter act)
O=C(COc1ccccc1C(=O)Nc1ccccc1)NCCc1ccccc1	none
Cc1ccc(S(=O)(=O)NCc2cn3c(C)csc3n2)cc1	none
CCCCc1ccc(NC(=O)CSc2nnc3[nH]c(=O)cc(C)n23)cc1	FLuc counter 15µM (no result: ELG1 genotox, SMN2 splice up, NPC1 prom act, Rab9 promoter act)
O=C(O)C1C2C=CC3(CN(C4CCCC4)C(=O)C13)O2 (configuration not stated)	none
CC(C)n1c2ccccc2c2nnc(SCC(=O)Nc3ccccc3C(=O)O)nc21	FLuc counter 19µM
CC(=O)c1ccc(NC(=S)NC2CCCC(C)C2C)cc1 (configuration not stated)	FLuc counter inconclusive
O=C(O)c1ccc(NC2=Nc3cccc4cccc2c34)cc1	FLuc counter inconclusive, NPC1 prom act 1.58µM, Rab9 promoter act 1.58µM (no result: SMN2 splice up)
CCOc1ccccc1C(=O)NCC(=O)OCC(=O)c1ccc2c(c1)OCCO2	FLuc counter inconclusive
CC(/C=C1\SC(=S)N(NC(=O)c2ccncc2)C1=O)=C\c1ccccc1	FLuc counter inconclusive (no result: SMN2 splice up)
O=C(NNC(=S)NC(=O)c1ccco1)c1ccc(NC(=O)c2ccccc2)cc1	FLuc counter inconclusive
O=C(N/N=C/c1ccc2c(c1)OCO2)C1COc2ccccc2O1 (configuration not stated)	FLuc counter 16.9µM
C=CCNC(=O)Nc1ccc2oc(C)nc2c1	none
Cc1cc(C)n2nc(C(=O)Nc3ccc4c(c3)CCC4)nc2n1	ELG1 genotox inconclusive, SMN2 splice up 11µM, FLuc counter 13µM, NPC1 prom act inconclusive, Rab9 promoter act 3.5µM
O=C(NNc1nc2ccccc2s1)Nc1ccc(F)cc1	ELG1 genotox inconclusive, FLuc counter inconclusive, NPC1 prom act 4µM, Rab9 promoter act 3.2µM (no result: SMN2 splice up)
COC(=O)[C@H](Cc1ccccc1)NC(=O)NCc1ccc(C)cc1	FLuc counter 21.3µM (no result: SMN2 splice up)
COc1c(/C=N/NC(=O)c2ccccc2O)c(CCN(C)C(C)=O)cc2c1OCO2	FLuc counter 19µM
Cc1ccc(CN2CC(C(=O)Nc3cc(C)ccn3)CC2=O)cc1 (configuration not stated)	ELG1 genotox 16.4µM, FLuc counter 12µM (no result: SMN2 splice up)
CC1(C)OC(=O)C(=Cc2ccc(-c3ccc(Cl)c(C(=O)O)c3)o2)C(=O)O1	FLuc counter 15.1µM
CC(C)CCN1C(=O)c2ccccc2CC1(C)C(=O)NC1CCC(C)CC1 (configuration not stated)	none (no result: ELG1 genotox, NPC1 prom act, Rab9 promoter act)
CCc1ccc(-c2cc(C(=O)N/N=C/c3c[nH]c4ccccc34)[nH]n2)cc1	FLuc counter 4.3µM
N#CC1(P(=O)(c2ccccc2)c2ccccc2)CC1	none
COc1ccc(OC)c(NC(=O)c2nc3ccccc3s2)c1	none
CC(=O)CSc1nc2ccccc2s1	none
Cc1ccc(/C=C/C(=O)NN2CCN(C)CC2)cc1	none (no result: SMN2 splice up)
COc1ccc(-c2nc3c(Br)c(N)c(Br)cc3o2)cc1	FLuc counter 1.3µM, NPC1 prom act 3.2µM, Rab9 promoter act inconclusive
CC(C)Oc1ccc(C2CC(=O)N(c3cccc(C(=O)O)c3)C2=O)cc1 (configuration not stated)	ELG1 genotox inconclusive, FLuc counter 16.9µM
CC(C)(C)C1CCc2c(C(=O)NNC(=O)CCCC(=O)O)csc2C1 (configuration not stated)	FLuc counter 17µM
N#Cc1cnn(-c2nc3sc4c(c3c(=O)[nH]2)CCCC4)c1N	FLuc counter 6.01µM
Cc1cc(C)n2c(SCC(=O)NCc3ccco3)nnc2n1	none

Assay outcomes (PubChem BioAssay)
